Screening results deposited in PubChem by National Center for Advancing Translational Sciences (NCATS).
The list is not random: actives were taken first. Their share in the collection is about 4.8%.
D3 ag – agonists of human D3 dopamine receptor; 410,000 tested, 0.58% active; D3R DiscoveRx beta-arrestin cells, luminescence, 90 min; P35462; max activation, %; in the data active = max activation above about 30%
Target sequence (P35462 whole entry, looked up): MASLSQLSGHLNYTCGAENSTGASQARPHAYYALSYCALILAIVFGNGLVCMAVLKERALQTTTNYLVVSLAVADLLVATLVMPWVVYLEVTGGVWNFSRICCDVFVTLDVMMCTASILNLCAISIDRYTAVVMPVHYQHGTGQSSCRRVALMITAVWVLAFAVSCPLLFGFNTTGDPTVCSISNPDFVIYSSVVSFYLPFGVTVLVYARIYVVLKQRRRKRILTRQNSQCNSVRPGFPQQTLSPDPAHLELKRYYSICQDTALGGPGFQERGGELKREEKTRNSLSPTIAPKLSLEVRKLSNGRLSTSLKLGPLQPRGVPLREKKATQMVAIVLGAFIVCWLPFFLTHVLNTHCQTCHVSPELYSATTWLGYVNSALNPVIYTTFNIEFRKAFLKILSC
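Agonist-mode cell screen: cells plated at 1500/well and incubated overnight at 37 °C, then exposed to library compounds for 90 min at 37 °C. Detection reagent was added for 30–60 min at room temperature, and luminescence was read.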
TGFb SMAD3 inh – inhibitors of TGF-b signaling | 410,000 tested, 1.2% active | HepG2 CAGA-GFP TGF-b/SMAD3 reporter, GFP fluorescence, 18 h; TGF-beta stimulated, 500 pg/mL final | AID 588855 | Potency, µM (series often up to 46.1 µM), actives largely listed as inhibitors; also: nearly all actives have a fitted effect of over 65% in size
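Read-out: total well GFP (ex488/em500-530) summed from mean per-cell fluorescence. Cells: HEPG2 CAGA-GFP, 1% FBS DMEM, 18 h at 37 degrees C with 500 pg/mL final TGF-beta. Unstimulated wells served as the full-inhibition control; stimulated DMSO wells = 0%.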
S2 tox – cell viability loss in ATXN counter-screen; AID 651635; S2 cells (HEK-293 line with an ATXN2-luciferase reporter) viability, CellTiter-Fluor protease fluorescence, 24 h; Potency, µM (highest dose often 56.7 µM), most hits filed as cytotoxic; 400,000 tested, 0.49% active; also: nearly all actives have a fitted effect of over 40% in size
ATXN2 expr inh – ATXN2 expression inhibition; HEK-293 ATXN2-luciferase reporter, luminescence, 24 h; Potency, µM (top dose mostly 57 µM), actives largely listed as inhibitors; 360,000 tested, 0.72% active; also: nearly all actives have a fitted effect of over 55% in size
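qHTS (up to 57 uM final) was run with 24 h compound exposure of reporter cells at 37 °C. Each well was multiplexed: SteadyGlo luminescence measured ATXN2-luciferase expression after a fluorogenic Gly-Phe-AFC viability readout (25 uM final).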
HepG2 viability – kills HepG2 cells in TGF-b inhibitor counter-screen; Potency, µM (doses to about 46.1 µM), most hits filed as cytotoxic; HepG2 CAGA-GFP viability, ATP luminescence, 18 h; 410,000 tested, 0.76% active; AID 588856
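CellTiter-Glo luminescence gave cytotoxicity after 18 hours at 37 degrees C. The cells were HepG2 CAGA-GFP in 1% FBS DMEM, stimulated with 500 pg/mL TGF-beta after compound addition. %Activity was normalised to no-cell wells (complete cell-killing) and DMSO (no toxicity), and curves were fitted and classified.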
D3 antag – D3 dopamine receptor (human) antagonism; max response, negative = inhibition, %; D3R cells, DiscoveRx beta-arrestin luminescence, antagonist mode; stronger effect = lower value; P35462; 360,000 tested, 2.5% active; in the data active = max response below about -50%; inconclusive = no clear call, values can overlap the other calls
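Cells expressing the human receptor were seeded at 1500 cells/well, incubated overnight at 37 degrees C in 5% CO2, then exposed to library compounds with dopamine controls for 90 minutes at 37 degrees C before luminescent detection.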
Hits are given with their value; – = inactive; ? = inconclusive; · = no result given; ! = not active in a repeat. Unless noted, calls follow the shape of the dose curve; as a rule, active = well fitted curve in the direction sought with a large enough effect; inconclusive = small, poorly fitted or top-dose-only effect, or another doubt; inactive = no such curve, though single readings can be large; an effect the other way counts as inactive or inconclusive.

SMILES | D3 ag | TGFb SMAD3 inh | S2 tox | ATXN2 expr inh | HepG2 viability | D3 antag
CC1(C)CC(=O)C2=C(C1)N=C1SCCC(=O)N1C2c1ccccc1 (stereo not given) | – | – | – | – | – | -53
CCOC(=O)c1ccc(NC(=O)CN2C(=O)C(C)(C)c3ccccc32)cc1 | – | – | ? | – | – | ·
CC1CCN(C(=O)C(C)Sc2nc(-c3ccccc3)cc(C(F)(F)F)n2)CC1 (stereo not given) | – | 16µM! | – | – | – | –
O=C(Nc1ccccc1Cl)N1CCC2(CC1)Oc1ccccc1C(=O)N2Cc1ccc(F)cc1 | – | – | · | · | – | ·
N/C(=N\OC(=O)c1ccc(Cl)c([N+](=O)[O-])c1)c1ccccc1 | – | – | – | · | – | -65.3
CCOC(=O)[C@@H]1[C@H]2COc3cc(OC)ccc3[C@@H]2N2C(=O)N(c3ccc(OC)cc3)C(=O)[C@@]12C | – | – | ? | – | – | –
Cc1cc(C)c2c(=N)c3ccccc3n(CCCCCCCCn3c4ccccc4c(=N)c4c(C)cc(C)nc43)c2n1 | – | ? | ? | 28.2µM | – | ?
CCN(c1cccc(C)c1)S(=O)(=O)c1ccc2[nH]cc(C(=O)NCCCOC)c(=O)c2c1 | – | ? | – | – | – | ·
Cc1cc(=O)n2[nH]c(=O)c(N=Nc3ccccc3)c2[nH]1 | – | – | ? | – | – | -83.8
CSCC[C@H](N)C(=O)N1CCC(C(=O)N[C@@H](C)C(=O)NCc2ccc(F)cc2)CC1 | 31 | – | ? | – | – | –
COc1ccc(CN2CCc3cc(OC)c(OC)cc3C2)cc1O | – | – | – | – | – | -57.6
Cc1nc2ccccc2n1CC(=O)NN | – | – | – | · | – | –
Cc1cccc(NC(=S)N(CCCN2CCCC2)Cc2cccn2Cc2ccc(Cl)cc2)c1 | – | ? | · | 32µM | – | –
O=C(/C=C/c1cccc(Br)c1)NC1CCN(Cc2ccccc2)CC1 | – | – | – | – | – | -61
CCOC(=O)c1oc2cc(O)ccc2c(=O)c1-c1csc(C)n1 | – | – | – | – | – | –
O=C(Nc1ccccc1)C(=O)Nc1ccccn1 | – | – | – | – | – | –
CCOC(=O)c1sc(NC(=O)/C=C/c2ccc(OCC)cc2)c(C(=O)OCC)c1C | – | – | – | – | – | ·
N=C1SC(CC(=O)Nc2ccccc2[N+](=O)[O-])C(=O)N1c1ccccc1 (stereo not given) | – | – | – | · | – | -61.7
CC(=O)c1cc2c(cc1NC(=O)c1cnn(-c3ccc(C)cc3)c1-n1cccc1)OCO2 | – | – | · | · | – | ·
COc1cccc(C(=O)NCC2Cc3cccc(-c4cccnc4)c3O2)c1 (stereo not given) | · | · | – | · | · | ·
C=C1C(=C/C=C2\CCC[C@]3(C)[C@@H]([C@H](C)CCCC(C)C)CC[C@@H]23)C[C@@H](O)C[C@@H]1O | – | · | · | · | · | ·
COc1ccc(OC)c(/C(O)=C/C(=O)C(=O)Nc2cc(C)cc(C)c2)c1 | – | – | – | – | – | -86
COc1cc(C(CC(=O)N2CCCC2)c2c(OC)cc(OC)c3c(-c4ccccc4)cc(=O)oc23)cc(OC)c1OC (stereo not given) | – | ? | ? | – | – | –
COc1ccc(CC(=O)NCc2nc3cccnc3n2Cc2ccc(C)cc2)cc1OC | – | – | · | · | – | ·
O=c1ccnc(Sc2ncccc2[N+](=O)[O-])[nH]1 | – | – | – | – | – | –
COc1cccc(C(C)(O)c2nc(-c3cc4ccccc4o3)cs2)c1 (stereo not given) | – | 8.9µM | – | – | – | –
CCn1c(=O)[nH]c(=O)c2c(N)c(C(=O)c3cc(F)ccc3F)sc21 | – | 11µM | – | – | – | –
COc1ccc(OC)c(Nc2ncc3c(n2)CCN(Cc2cc(OC)c(OC)c(OC)c2)C3)c1 | – | – | – | – | – | ·
